Here are results for 40 compounds from PubChem BioAssay.

Calls of active or inactive are those of the source.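 Rule for the calls: active = mean duplicate potentiation above the buffer control mean plus 5 SD of buffer wells; inactive = the rest.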

The target of the experiment is Potassium voltage-gated channel subfamily KQT member 2 (Rattus norvegicus) (UniProt O88943). Kind of experiment: KCNQ2 thallium flux enhancement – KCNQ2-CHO-K1 cells, selectivity assay for KCNQ1 potentiator project (AID 493009).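 Note: assay conditions were tuned for KCNQ1 rather than KCNQ2 modulators; signal is max minus min fluorescence divided by baseline after thallium stimulus.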 To be noted: FluxOR thallium flux fluorescence, at 10 µM; stronger effect = higher value, scaled: buffer 0, activator control 100.
Sequence of Potassium voltage-gated channel subfamily KQT member 2 (Rattus norvegicus) (O88943 whole entry, looked up): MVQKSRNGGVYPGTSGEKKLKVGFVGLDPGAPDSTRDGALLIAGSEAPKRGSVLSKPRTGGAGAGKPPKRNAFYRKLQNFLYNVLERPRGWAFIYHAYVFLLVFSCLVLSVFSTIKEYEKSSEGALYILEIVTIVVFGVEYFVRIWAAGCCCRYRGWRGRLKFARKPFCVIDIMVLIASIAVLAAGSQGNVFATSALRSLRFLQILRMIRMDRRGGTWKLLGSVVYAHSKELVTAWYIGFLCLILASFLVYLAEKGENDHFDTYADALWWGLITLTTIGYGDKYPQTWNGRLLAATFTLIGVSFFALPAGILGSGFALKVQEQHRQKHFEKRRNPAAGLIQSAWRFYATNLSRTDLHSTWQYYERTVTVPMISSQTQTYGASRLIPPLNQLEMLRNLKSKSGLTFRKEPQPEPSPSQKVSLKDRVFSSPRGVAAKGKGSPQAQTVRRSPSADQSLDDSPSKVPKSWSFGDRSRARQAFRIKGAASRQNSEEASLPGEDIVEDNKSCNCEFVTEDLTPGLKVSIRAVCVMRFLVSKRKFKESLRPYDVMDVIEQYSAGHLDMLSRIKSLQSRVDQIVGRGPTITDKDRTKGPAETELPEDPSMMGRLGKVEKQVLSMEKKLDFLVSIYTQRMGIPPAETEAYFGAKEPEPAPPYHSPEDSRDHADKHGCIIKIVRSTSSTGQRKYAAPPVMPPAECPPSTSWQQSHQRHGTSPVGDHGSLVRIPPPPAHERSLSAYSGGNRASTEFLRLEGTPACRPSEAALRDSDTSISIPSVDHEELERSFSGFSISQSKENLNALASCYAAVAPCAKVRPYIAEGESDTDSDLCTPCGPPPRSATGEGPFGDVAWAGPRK
Turning to `Cn1ccnc1SCC(=O)NC1CC1`, the outcome was inactive. In the case of `N#CC(c1cccc(Cl)c1)c1ccc2c(C(F)(F)F)cc(C(F)(F)F)nc2n1` (stereo not given), the potentiation is 298% (active). Still for that read-out and setting: in the case of `Cc1ccc(C)c(NC(=S)NNC(=O)c2csc3c2CCC(C)C3)c1` (stereo not given) it was 322% (active). Same read-out and setting: in the case of `CSC(=S)N/N=C/c1ccc(Br)cc1` it was 179% (active). In the case of `O=c1sc(N2CCN(c3ccccc3F)CC2)nc2ccsc12`, the outcome was inactive. `C=C1CCN(c2ccc(C(=O)NCc3ccc(C)cc3)cc2[N+](=O)[O-])CC1`: the result was inactive. Regarding `COc1ccc(C)cc1-n1c(C)cc(C=O)c1C`, the potentiation is 153% (active). As to `COc1ccc(-n2cc(-c3ccccc3)c3c(=S)nc[nH]c32)cc1`, the potentiation was 172% (active). `Oc1c(Cl)cc(Cl)c2cccnc12`: the potentiation was 211% (active). As to `CCOC(=O)Cn1c2ccccc2c2nc3ccccc3nc21`, the outcome was inactive.

`CCN(CC)C(=S)NC(=O)c1ccc(Cl)cc1Cl`: the potentiation is 196% (active). As to `O=C1NN(c2ccccc2)C(=O)/C1=C\c1cccc(OC(=O)c2cccs2)c1`, the potentiation was 202% (active). In the case of `COc1ccc(-n2cc(CNC3CCN(C)CC3)c(-c3cccc(F)c3)n2)cc1`, the outcome was inactive.

In the case of `Cc1nn(CC2CC2)c(=O)n1-c1ccc(F)cc1`, the result was inactive. The same measure, in the same setting: to `Cc1nc(NC(=S)NC(=O)c2cccs2)ccc1Br` belongs “inactive”.

`COc1cccc2sc(NNC(=O)c3nc4ccccc4s3)nc12`: the potentiation was 420% (active).

As for `CC(C)(C)CC(C)(C)NCC(O)COCCOc1ccc(Br)cc1` (stereo not given), the result was inactive.

`S=c1sc2c(Cl)ncnc2n1-c1ccccc1`: the potentiation was 364% (active). As for `CC(C)C1=NN(C(=O)c2ccccc2)C(O)(C(C)(C)C)C1` (stereo not given), the outcome was inactive. With `Cc1[nH]n(-c2ccc(Cl)cc2)c(=O)c1/C=N/c1nnc(-c2ccccc2)s1`, the potentiation was 466% (active). For `CCOC(=O)c1c(C)[nH]c(C(=O)Cn2nnc(-c3ccccc3Cl)n2)c1C`, the outcome was inactive. Still for that read-out and setting: to `COc1ccc(-c2csc(NC(=O)C3=NN(c4ccccc4)C(=O)CC3)n2)cc1` belongs “inactive”. As for `Cc1onc(-c2ccccc2)c1C(=O)NC(=S)Nc1sc2c(c1C#N)CCC(C)C2` (stereo not given), the potentiation was 142% (active).

On to `CCc1ccc(OCC(=O)Nc2ccc(S(=O)(=O)N3CCOCC3)cc2)cc1`, for which the result was inactive.

For the compound `C=C[C@@]1(C)CC(=O)[C@]2(O)[C@@]3(C)[C@@H](O)CCC(C)(C)[C@@H]3[C@H](OC(C)=O)[C@H](O)[C@@]2(C)O1`, the result was inactive.

For `Cc1cc(C(=O)OCC(=O)NCc2ccco2)c(C)n1-c1ccc(F)cc1`, the potentiation is 323% (active). Take `COCCCNc1nc2ccccc2nc1NS(=O)(=O)c1cccs1`: the result was inactive. On the same count and under the same terms, to `O=C(/C=C/c1ccco1)Nc1scc(-c2ccccc2)c1C(=O)O` belongs “inactive”; to `COc1ccc(C)cc1N=Nc1ccc(O)c2ncccc12`, “inactive”; to `CC1CCN(c2ccccc2NC(=S)NC(=O)c2cccs2)CC1`, “inactive”.

`COc1ccc2c(c1)cc(C)c1nnc(SCC(=O)N3CCN(C(=O)c4ccco4)CC3)n12`: the outcome was inactive. Still for that read-out and setting: in the case of `O=C(O)c1ccccc1NS(=O)(=O)c1cccc(-n2sc3ccccc3c2=O)c1` it was “inactive”.

As to `CC(=O)Oc1c(-c2ccc(Br)o2)oc2ccccc2c1=O`, the potentiation is 482% (active). As to `Cc1ccc(N=Cc2cc(Br)cc(Cl)c2O)cc1`, the potentiation was 142% (active). `CN(C(=S)NC(=O)c1ccccc1)C1CCCCC1`: the potentiation was 186% (active). The same measure, in the same setting: in the case of `O=C(Nc1nnc(-c2ccc3c(c2)CCCC3)o1)c1ccc(Cl)cc1Cl` it was 442% (active). On to `CCCC(=O)Nc1cc(Cl)ccc1N1CCN(C(=O)CC)CC1`, for which the outcome was inactive. The same measure, in the same setting: to `CCCn1c(NC(=O)CN2C(=O)NC3(CCCC3)C2=O)nc2ccccc21` belongs “inactive”; to `C=C(C)CNC(=S)Nc1nc2c(cc1C(=O)OCC)CCCC2`, “inactive”. For the compound `O=C(NC(=S)NCCC1=CCCCC1)c1ccco1`, the potentiation is 315% (active).
